Screening data from PubChem.
aSyn UTR inh = 5' untranslated region of α-synuclein, MLPCN primary screen; alpha-synuclein 5'UTR reporter, inhibitor activity; inhibition, % (tested at 7.5 µM); 300,000 tested, 0.82% active; in the data active means inhibition above about 60%;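 further: H4 neuroglioblastoma cells stably carrying SNCA 5'UTR luciferase fusion; 0% = DMSO wells and 100% = positive control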
Ba/F3 V617F tox = lowers viability of Ba/F3 cells expressing EpoR and JAK2V617F | inhibition, % at 5.6 µM | AID 1446 | 220,000 tested, 1.1% active | ATP luminescence;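 active means inhibition above the campaign mean plus 3 SD over all tested compounds, cut at about 24% in these data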;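 further: cytokine-independent growth of Ba/F3 cells driven by EpoR plus mutant JAK2; 0% = DMSO-treated cells and 100% = JAK inhibitor I control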
BaF3 tox = parental Ba/F3 viability inhibition as JAK2V617F counter-screen | CellTiter-Glo ATP luminescence | 220,000 tested, 1.1% active | inhibition, % at 5.6 µM;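 active means inhibition above a per-campaign cutoff, the mean inhibition of all tested compounds plus 3 SD, cut at about 27% in these data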;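 further: 0% = DMSO wells and 100% = JAK Inhibitor I control wells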
KLF5 inhibitor = inhibitors of KLF5 expression. AID 1700. DLD-1 KLF5 promoter-luciferase reporter, luminescence. 290,000 tested, 0.23% active. inhibition, % at 5 µM;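 active means inhibition above a per-plate limit of that plate's mean compound inhibition plus 3 SD, cut at about 60% in these data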;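 further: 0% = DMSO wells and 100% = LY294002 at 200 µM; higher means less KLF5 promoter-driven luciferase light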
IEC-6 tox = counter-screen for KLF5 inhibitors: cytotoxicity in IEC-6 cells; IEC-6 cytotoxicity, luminescence viability; inhibition, % at 5 µM; 290,000 tested, 0.78% active;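 further: 0% = plate median of test compound wells and 100% = cytotoxic reference compound wells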
APP transl inh = APP translation inhibition. 190,000 tested, 0.82% active. inhibition, % at 2 µM. SH-SY5Y APP 5'UTR-luciferase reporter, luminescence. AID 1285;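 active means inhibition above a set limit, derived from the sample mean plus 3 SD, cut at about 45% in these data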
IEC-6 tox confirm = confirmation of cytotoxic compounds in rat IEC-6 intestinal epithelial cells; shares compounds with IEC-6 tox; IEC-6 rat intestinal epithelial viability, luminescence; inhibition, % at 5 µM; 1,900 tested, 63% active; AID 1907;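 further: 0% = vehicle and 100% = reference cytotoxic drug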
An asterisk follows results filed as active; . = no result shown. This is a sample that favours compounds with a hit; in the whole collection about 2.2% have one here. Unless noted, no stated cut-off is given here; in the data, active means inhibition above about 22%; inactive means the rest.

SMILES	aSyn UTR inh	Ba/F3 V617F tox	BaF3 tox	KLF5 inhibitor	IEC-6 tox	APP transl inh	IEC-6 tox confirm
COc1cc(NC(=O)Cn2cnc(S(=O)(=O)N3CCC(C)CC3)c2)cc(OC)c1OC	14	.	.	-23	3	.	.
COCCn1c(=O)[nH]c2cc(C(=O)Nc3nnc(C)s3)ccc21	-24	.	.	-20	-4	.	.
Oc1ccc(-c2csc(NCc3ccco3)n2)cc1	-177	0	4	-41	0	-24	.
CCn1c(=N)c(C(=O)NC)cc2c(=O)n3cccc(C)c3nc21	.	.	.	.	.	-6	.
O=C(O)c1ccccc1C(=O)Nc1ccc(S(=O)(=O)Nc2ccc(F)cc2)cc1	8	.	.	-19	-5	.	.
Cc1cc(NC(=O)CSc2nc3ccccc3c(=O)n2C2CCCC2)no1	86*	13	8	31	63*	-9	56*
C/C(=N\NC(=O)c1ccc(Cl)cc1)c1ccccn1	-63	.	.	33	23*	.	99*
O=C(CN1C(=O)C2CCCCC2C1=O)Nc1nc(-c2ccccn2)cs1 (configuration not stated)	46	5	1	25	41*	39	14
CC1=Nc2cc(C(=O)NCCCN3CCOCC3)ccc2Sc2c(C)ccc(C)c21	41	.	.	-8	18	.	.
CC(C)c1nc(CN2CCCCC2)cc(=O)[nH]1	-32	1	5	-26	0	-5	.
CCN(CC)S(=O)(=O)c1ccc(OC)c(NC(=O)/C=C/c2ccco2)c1	-2	-4	1	-9	-5	.	.
Cc1ccc(C(=O)c2cc([N+](=O)[O-])ccc2N2CCCCC2)cc1	81*	80*	76*	56	89*	.	65*
COc1ccc(S(=O)(=O)Nc2cc3c(C(C)=O)c(C)oc3c3ccccc23)cc1	82*	79*	78*	52	83*	92*	55*
CCn1ncc(C2=NOC(C(=O)NCc3ccccc3)C2)c1C (configuration not stated)	26	80*	78*	52	66*	72*	57*
COc1ccc(/C=N\NC(=O)c2sccc2C)cc1Cn1nc(C)cc1C	-30	.	.	-17	46*	.	25*
Cc1ccc(-c2ccnc3c(Br)c(C)nn23)cc1	25	.	.	-14	28*	.	19
Cc1cccc(NS(=O)(=O)c2ccc(-c3cnc(C4CC4)o3)cc2)c1C	100*	.	.	38	88*	.	58*
COc1cc2ncnc(NCc3ccccc3C)c2cc1OC	-1	-3	5	23	25*	-4	36*
O=C(CCl)Nc1ccc(-c2ccccc2)cc1	-20	19	3	-31	-5	23	.
CC(=O)N1N=C(c2ccc3ccccc3c2)OC12CCCC2	-18	-2	4	-3	-6	.	.
COc1ccc(CN2CCC(N(CCc3ccccc3)Cc3ccccc3)CC2)c(OC)c1	24	3	-1	2	6	10	.
CN(C)/C=C/C(=O)c1ncc(C(F)(F)F)cc1Cl	4	-1	2	-17	2	-1	.
COc1ccc(C(C)C)cc1S(=O)(=O)N1CCN(c2ccccc2)CC1	9	2	5	10	4	8	.
NC(N)=Nc1ccc(N=C(N)N)cc1	-3	-3	3	-9	97*	.	98*
CCCCNC(=O)C1CCC(CNc2nc(=S)[nH]c3ccccc23)CC1 (configuration not stated)	27	2	5	-1	-4	-1	.
SMILES	aSyn UTR inh	Ba/F3 V617F tox	BaF3 tox	KLF5 inhibitor	IEC-6 tox	APP transl inh	IEC-6 tox confirm
Cc1cccc(NC(=O)Nc2ccc3c(c2)CCC3)c1	-116	.	.	-113	90*	.	8
O=C(C/C=N\O)Nc1ccc(Oc2ccccc2)cc1	30	3	4	3	-1	-8	.
COCc1cc(=O)[nH]c(Nc2nc3ccc(C)cc3o2)n1	16	1	7	-58	26*	15	36*
COc1ccc(/C=C2\COc3ccccc3C2=O)c(OC)c1	-140	.	.	-58	26*	.	-3
O=C(Nc1nnc(SCC(=O)N2CCCCC2)s1)c1c(F)cccc1F	-12	.	.	-14	-3	.	.
COc1ccc(CCN(C)C(=O)COc2ccc(N(C)S(=O)(=O)c3ccc(C)cc3)cc2)cc1OC	22	.	.	.	.	.	.
COc1ccc(C(=O)NCCNC(=O)c2cnccn2)cc1OC	-7	.	.	-18	-1	.	.
Nc1ccc(N=Nc2ccccc2)c2cccnc12	-57	.	.	-30	33*	.	34*
CCOC(=O)c1cnc(-n2nc(C)cc2C)nc1NCc1ccccc1	27	1	1	-16	8	7	.
COc1ccccc1Oc1ccc(S(=O)(=O)N2CCOCC2)cc1S(=O)(=O)N1CCOCC1	-9	-3	5	8	-4	3	.
O=C(CSc1cccc[n+]1[O-])c1cc(Cl)ccc1Cl	-87	1	9	-22	28*	27	-13
S=C(Nc1ccccc1)Nc1nccs1	-177	2	0	-115	42*	.	8
C/C(=N\NC(=O)COc1ccccc1-c1ccccc1)c1ccc(O)cc1O	51	4	-11	50	74*	.	42*
O=c1cc(CSc2ccc(Cl)cc2)nc(-c2ccccn2)[nH]1	24	.	.	55	87*	.	55*
CC1=C([N+](=O)[O-])C(c2ccccc2)C2=C(N1)c1ccccc1C2=O (configuration not stated)	113*	77*	71*	58	47*	57*	56*
COc1ccc(C(=O)NCC(C)NC(=O)c2ccc(OC)c(Br)c2)cc1Br (configuration not stated)	31	.	.	.	.	.	.
COc1ccc(NS(=O)(=O)c2cccc(C(=O)NNC(=O)COc3ccccc3)c2)cc1	20	.	.	.	.	.	.
O=C(Nc1nc(-c2ccccc2)cs1)C1COc2ccccc2O1 (configuration not stated)	-31	1	3	4	2	3	.
O=C(Nc1ccc(N2CCOCC2)cc1)Nc1ccc2nc(-c3ccco3)c(-c3ccco3)nc2c1	112*	21	14	-21	23*	-12	37*
COc1ccccc1NC(=O)c1ccc(NC(=O)Cc2n[nH]c(=O)c3ccccc23)cc1	54	6	-7	-5	25*	.	17
O=C(O)Cc1sc(Nc2ccccc2)nc1-c1cccs1	-52	-4	-9	-72	3	.	.
CC(=NCCc1c(C)[nH]c2ccc(OC(F)(F)F)cc12)C1=C(O)CC(c2ccccc2)CC1=O (configuration not stated)	24	-5	2	-35	-5	23	.
O=C(NCc1ccccc1)c1c(Cl)nc(Cl)c(Cl)c1Cl	99*	.	.	-14	23*	.	-4
O=C(CSc1nnnn1-c1cccnc1)Nc1ccc(F)cc1F	20	.	.	-4	-8	.	.
O=C(CCCCCNc1nc(=S)[nH]c2ccccc12)NCc1ccccc1Cl	1	0	2	-6	0	4	.
